Source: the supplement of paper PMC11732987, “Enantioselective OTUD7B fragment discovery through chemoproteomics screening and high-throughput optimisation” (Communications Chemistry, 2025)

How the values were obtained:
Experiment in all cases: log2 ratio of Biotin-Ahx-Ub-VS probe labelling (fragment/DMSO); higher = less target engagement (more negative = stronger competition), active = hit call of the paper (q ≤ 0.05, log2 ratio ≤ -1)
Conditions in all cases: compound concentration: 200 uM; treatment time: 3 h
USP19 = biological target: T1, USP19 (UniProt O94966)
T1 sequence (whole entry): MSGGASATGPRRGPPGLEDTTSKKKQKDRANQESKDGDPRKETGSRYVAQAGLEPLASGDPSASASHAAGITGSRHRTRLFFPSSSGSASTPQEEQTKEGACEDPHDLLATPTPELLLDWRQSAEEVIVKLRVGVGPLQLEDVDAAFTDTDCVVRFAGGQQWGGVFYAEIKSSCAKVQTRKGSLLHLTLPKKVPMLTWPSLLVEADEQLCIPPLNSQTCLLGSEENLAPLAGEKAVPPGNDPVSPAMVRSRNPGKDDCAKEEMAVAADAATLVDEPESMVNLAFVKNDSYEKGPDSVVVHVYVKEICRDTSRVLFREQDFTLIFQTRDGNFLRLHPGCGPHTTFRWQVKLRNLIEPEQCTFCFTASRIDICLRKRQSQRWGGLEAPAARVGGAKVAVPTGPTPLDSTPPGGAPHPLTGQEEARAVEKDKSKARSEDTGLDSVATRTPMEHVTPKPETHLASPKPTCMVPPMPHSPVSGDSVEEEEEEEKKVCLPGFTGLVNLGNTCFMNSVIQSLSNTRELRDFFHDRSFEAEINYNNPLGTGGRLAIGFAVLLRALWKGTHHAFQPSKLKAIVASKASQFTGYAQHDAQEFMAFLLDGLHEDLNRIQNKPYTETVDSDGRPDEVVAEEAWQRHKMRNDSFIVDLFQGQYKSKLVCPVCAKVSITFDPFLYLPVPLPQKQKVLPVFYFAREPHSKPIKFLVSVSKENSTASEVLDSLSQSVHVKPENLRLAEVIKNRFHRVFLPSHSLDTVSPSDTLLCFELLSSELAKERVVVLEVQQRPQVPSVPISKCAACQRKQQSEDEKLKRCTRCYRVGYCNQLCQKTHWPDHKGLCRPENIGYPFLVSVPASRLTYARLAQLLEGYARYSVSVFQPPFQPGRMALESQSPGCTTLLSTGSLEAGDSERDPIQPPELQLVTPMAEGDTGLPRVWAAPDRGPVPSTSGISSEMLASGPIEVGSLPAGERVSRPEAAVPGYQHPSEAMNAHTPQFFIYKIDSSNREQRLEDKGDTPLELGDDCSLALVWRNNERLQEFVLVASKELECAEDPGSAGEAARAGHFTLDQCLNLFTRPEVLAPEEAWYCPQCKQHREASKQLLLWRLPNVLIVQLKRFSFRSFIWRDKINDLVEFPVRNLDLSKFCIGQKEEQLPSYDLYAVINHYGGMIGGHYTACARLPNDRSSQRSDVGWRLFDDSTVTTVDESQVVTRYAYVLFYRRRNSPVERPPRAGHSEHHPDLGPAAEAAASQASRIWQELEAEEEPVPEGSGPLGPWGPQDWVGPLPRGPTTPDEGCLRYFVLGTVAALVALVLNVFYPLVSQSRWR
Method in brief: (§1)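 Labelled DUBs from HEK293T lysate were NeutrAvidin-enriched, digested with LysC and trypsin, and run by diaPASEF LC-MS/MS. Before that, each 495 µg sample in Tris/CHAPS/IGEPAL buffer with protease inhibitors was treated in triplicate with fragment at 200 µM or vehicle for 3 h, then with Biotin-Ahx-Ub-VS at 0.5 µM final for 1 h. Values are average log2 ratios of fragment over vehicle by unpaired t-test, based on global-median-normalised Spectronaut label-free quantities from proteins with ≥2 unique peptides.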

USP22 = biological target: T2, USP22 (UniProt Q9UPT9)
T2 sequence (whole entry): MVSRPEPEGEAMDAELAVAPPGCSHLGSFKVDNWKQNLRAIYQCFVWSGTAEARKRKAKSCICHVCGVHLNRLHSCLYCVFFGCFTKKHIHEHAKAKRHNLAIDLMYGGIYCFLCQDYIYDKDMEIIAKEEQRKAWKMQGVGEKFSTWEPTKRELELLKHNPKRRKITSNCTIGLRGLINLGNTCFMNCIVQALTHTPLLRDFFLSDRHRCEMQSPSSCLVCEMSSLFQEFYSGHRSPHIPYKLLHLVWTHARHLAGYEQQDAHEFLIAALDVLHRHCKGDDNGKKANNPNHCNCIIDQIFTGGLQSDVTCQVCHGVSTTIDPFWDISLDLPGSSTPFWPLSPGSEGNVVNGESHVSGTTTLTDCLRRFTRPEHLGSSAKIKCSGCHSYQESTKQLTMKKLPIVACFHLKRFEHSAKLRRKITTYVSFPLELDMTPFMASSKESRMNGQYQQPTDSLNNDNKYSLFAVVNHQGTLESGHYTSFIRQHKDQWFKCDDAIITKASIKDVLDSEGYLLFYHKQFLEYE
Method in brief: as §1

USP24 = USP24 (UniProt Q9UPU5)
Chain of USP24 (Q9UPU5 whole entry): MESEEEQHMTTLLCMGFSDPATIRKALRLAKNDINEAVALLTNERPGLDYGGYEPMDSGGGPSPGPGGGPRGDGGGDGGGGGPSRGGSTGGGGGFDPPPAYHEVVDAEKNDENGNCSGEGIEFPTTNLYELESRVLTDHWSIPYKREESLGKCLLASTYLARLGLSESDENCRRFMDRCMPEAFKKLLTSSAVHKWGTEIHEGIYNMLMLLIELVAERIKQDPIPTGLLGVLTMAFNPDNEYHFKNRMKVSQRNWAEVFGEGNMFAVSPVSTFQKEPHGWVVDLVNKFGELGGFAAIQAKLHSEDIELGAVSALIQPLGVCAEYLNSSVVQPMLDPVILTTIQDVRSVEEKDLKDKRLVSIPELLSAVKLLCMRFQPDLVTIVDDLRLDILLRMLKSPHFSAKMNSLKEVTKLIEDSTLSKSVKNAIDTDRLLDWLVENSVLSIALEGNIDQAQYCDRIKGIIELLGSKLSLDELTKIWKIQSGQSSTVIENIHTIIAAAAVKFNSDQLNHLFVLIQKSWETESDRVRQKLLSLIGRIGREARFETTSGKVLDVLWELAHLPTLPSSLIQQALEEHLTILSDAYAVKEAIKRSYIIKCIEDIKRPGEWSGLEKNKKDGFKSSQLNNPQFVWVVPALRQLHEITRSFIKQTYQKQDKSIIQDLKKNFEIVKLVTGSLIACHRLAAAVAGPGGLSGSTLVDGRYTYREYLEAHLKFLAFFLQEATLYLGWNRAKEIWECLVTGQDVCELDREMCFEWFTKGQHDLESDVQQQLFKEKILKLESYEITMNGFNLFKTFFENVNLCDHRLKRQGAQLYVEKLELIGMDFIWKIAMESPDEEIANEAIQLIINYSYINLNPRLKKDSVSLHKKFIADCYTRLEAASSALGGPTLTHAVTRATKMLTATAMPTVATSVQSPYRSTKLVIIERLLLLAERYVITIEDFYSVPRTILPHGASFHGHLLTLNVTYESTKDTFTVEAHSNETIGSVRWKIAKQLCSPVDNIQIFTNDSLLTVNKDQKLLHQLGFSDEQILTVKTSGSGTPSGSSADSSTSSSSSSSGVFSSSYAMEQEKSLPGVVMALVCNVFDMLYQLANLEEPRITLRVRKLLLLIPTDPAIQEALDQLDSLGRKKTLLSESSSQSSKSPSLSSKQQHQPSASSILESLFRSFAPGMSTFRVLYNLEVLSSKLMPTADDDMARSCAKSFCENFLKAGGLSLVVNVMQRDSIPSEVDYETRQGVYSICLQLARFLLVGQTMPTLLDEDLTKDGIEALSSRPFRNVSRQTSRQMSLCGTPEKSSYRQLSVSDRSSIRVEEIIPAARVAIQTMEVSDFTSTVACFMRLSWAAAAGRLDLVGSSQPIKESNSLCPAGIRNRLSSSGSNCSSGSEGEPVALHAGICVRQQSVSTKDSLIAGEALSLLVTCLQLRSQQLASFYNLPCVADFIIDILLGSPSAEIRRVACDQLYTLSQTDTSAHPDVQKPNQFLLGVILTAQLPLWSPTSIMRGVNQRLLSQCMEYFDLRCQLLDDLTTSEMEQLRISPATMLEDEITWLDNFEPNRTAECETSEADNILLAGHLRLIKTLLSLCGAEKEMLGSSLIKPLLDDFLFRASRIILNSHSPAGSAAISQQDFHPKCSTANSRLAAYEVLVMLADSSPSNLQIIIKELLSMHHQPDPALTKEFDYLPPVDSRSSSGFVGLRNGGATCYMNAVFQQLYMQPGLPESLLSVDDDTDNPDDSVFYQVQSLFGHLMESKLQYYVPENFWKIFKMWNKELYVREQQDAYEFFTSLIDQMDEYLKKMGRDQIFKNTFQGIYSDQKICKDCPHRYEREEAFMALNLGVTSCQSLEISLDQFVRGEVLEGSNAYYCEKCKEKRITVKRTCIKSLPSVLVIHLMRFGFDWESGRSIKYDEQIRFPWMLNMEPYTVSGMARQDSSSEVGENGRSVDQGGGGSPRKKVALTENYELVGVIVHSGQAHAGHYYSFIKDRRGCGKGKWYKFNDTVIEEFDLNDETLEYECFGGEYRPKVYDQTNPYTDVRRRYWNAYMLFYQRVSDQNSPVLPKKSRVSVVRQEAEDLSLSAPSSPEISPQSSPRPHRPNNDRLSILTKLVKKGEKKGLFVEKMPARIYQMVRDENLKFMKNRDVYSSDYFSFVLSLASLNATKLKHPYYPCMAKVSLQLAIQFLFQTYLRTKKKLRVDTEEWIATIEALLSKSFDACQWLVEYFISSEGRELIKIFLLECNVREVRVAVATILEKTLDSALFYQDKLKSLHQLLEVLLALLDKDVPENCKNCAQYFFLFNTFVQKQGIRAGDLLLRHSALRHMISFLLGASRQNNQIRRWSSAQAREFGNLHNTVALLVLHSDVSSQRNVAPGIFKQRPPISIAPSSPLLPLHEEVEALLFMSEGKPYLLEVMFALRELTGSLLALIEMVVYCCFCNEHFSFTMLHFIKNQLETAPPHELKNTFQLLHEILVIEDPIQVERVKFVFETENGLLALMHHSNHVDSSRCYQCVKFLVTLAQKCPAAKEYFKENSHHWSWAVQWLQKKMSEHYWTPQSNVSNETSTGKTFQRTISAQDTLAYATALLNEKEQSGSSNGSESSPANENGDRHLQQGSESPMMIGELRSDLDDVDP
Method in brief: as §1

USP25 = biological target: T3, USP25 (UniProt Q9UHP3)
T3 sequence (whole entry): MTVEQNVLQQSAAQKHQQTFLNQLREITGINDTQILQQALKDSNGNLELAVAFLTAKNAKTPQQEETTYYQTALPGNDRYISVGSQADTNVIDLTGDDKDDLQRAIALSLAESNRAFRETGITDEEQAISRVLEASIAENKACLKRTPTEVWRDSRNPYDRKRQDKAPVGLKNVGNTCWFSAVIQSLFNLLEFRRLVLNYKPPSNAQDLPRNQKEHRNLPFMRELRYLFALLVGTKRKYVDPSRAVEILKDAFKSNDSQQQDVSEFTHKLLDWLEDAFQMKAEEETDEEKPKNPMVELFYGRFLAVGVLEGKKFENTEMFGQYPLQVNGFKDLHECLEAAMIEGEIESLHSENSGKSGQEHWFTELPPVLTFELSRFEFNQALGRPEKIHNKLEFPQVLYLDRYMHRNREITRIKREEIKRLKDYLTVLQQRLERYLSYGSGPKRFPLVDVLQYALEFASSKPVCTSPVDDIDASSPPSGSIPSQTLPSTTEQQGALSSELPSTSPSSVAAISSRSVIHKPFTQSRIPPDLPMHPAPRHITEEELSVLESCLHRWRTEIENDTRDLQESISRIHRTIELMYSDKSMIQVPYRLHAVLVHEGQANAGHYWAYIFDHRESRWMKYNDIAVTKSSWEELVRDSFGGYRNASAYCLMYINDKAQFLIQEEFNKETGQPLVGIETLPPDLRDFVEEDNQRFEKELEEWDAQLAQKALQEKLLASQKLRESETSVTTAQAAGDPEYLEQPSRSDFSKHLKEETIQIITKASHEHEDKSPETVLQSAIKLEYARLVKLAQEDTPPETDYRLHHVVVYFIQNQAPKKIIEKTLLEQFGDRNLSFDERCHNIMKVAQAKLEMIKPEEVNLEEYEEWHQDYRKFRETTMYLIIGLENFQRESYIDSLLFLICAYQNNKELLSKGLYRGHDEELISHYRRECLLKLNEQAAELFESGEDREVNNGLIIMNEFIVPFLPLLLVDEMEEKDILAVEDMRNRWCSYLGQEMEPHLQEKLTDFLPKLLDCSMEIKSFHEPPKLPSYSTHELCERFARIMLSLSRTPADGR
Method in brief: as §1

USP28 = biological target: T4, USP28 (UniProt Q96RU2)
T4 sequence (whole entry): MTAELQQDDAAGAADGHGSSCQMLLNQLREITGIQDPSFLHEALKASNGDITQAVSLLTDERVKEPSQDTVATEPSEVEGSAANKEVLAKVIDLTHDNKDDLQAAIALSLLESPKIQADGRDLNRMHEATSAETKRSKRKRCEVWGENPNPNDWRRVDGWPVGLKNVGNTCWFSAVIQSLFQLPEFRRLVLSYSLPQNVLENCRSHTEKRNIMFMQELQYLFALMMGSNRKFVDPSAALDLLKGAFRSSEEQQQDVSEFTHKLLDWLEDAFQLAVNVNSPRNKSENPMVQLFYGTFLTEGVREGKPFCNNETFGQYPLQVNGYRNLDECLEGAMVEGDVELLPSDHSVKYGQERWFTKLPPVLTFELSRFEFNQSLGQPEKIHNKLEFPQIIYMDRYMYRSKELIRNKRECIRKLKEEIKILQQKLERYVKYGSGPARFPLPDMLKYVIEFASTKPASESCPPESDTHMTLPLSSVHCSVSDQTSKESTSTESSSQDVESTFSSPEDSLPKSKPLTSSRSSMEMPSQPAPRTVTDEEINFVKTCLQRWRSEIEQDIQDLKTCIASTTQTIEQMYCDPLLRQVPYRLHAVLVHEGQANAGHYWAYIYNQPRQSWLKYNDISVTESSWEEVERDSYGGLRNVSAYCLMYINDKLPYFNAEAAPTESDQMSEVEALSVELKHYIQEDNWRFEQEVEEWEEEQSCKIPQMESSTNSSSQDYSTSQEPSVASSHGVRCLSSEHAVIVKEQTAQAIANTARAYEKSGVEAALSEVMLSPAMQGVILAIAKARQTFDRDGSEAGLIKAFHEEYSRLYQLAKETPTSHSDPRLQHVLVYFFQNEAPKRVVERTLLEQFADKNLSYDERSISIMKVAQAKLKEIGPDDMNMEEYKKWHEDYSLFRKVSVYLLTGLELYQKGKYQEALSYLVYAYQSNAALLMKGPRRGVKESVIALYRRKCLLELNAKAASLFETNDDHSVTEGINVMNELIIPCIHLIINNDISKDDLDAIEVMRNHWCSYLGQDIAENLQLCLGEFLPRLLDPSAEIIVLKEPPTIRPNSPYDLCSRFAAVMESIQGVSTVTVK
Method in brief: as §1

Measured: log2 ratio of Biotin-Ahx-Ub-VS probe labelling

Cc1ccc(C)c(Oc2ccc(CNC(=O)CCl)cn2)c1.Cl
inactive: USP19 -0.382 | USP22 -0.856 | USP24 -0.83 | USP25 -0.627 | USP28 -0.765
